Data reported in PubChem BioAssay (Tox21).
Where “and” joins values, the source holds several entries; their conditions need not be identical. Identical values can stand only once. Inconclusive results are not listed. The source holds several records for some structures; these can differ, active in one and inactive in another. Calls of active or inactive are those of the source. Unless noted, calls come from the whole dose curve; as a rule, active = well fitted curve in the direction sought with a large enough effect in the repeat runs; inconclusive = weak or mixed curves; inactive = no such curve, though single readings can be large; an effect the other way counts as inactive or inconclusive.

Key:
[1] = molecular target: Estrogen receptor (Homo sapiens) (UniProt P03372); assay: qHTS assay to identify small molecule antagonists of the estrogen receptor alpha (ER-alpha) signaling pathway using the BG1 cell line in the presence of 0.1 nM 17-beta-estradiol (AID 1259244); note: nearly all actives have a fitted effect of over 50% in size; note: potency is the fitted concentration of half-maximal effect
In short: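 VM7Luc4E2 cells (endogenous full-length ER-alpha, 4×ERE-luciferase), kept 5 days in phenol red-free, charcoal-stripped FBS medium; 4,000 cells/well. Compounds added with 0.1 nM (final) 17beta-estradiol, 22 hr at 37C; luminescence read with ONE-Glo after 30 min.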

[2] = qHTS assay to identify small molecule HDAC inhibitors (AID 1259364); note: nearly all actives have a fitted effect of over 45% in size; note: potency is the fitted concentration of half-maximal effect
In short: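 Wild-type HCT-116 cells, plated overnight at 37 C, exposed to compounds 2 hr at 37 C; luminogenic HDAC-Glo substrate then added 30 min at room temperature. Luminescence reports relative endogenous class I/II HDAC activity.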

[3] = qHTS assay to identify small molecule HDAC inhibitors - cell viability counter screen (AID 1259365); note: series mostly up to about 92 µM; nearly all actives have a fitted effect of over 50% in size
In short: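 Following a 2hr exposure of overnight-plated wild-type HCT-116 cells to DMSO-delivered compounds, CellTiter-Glo was added and luminescence recorded after 30min at room temperature.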

[4] = qHTS assay to identify small molecule agonists of the sonic hedgehog signaling (Shh) pathway - cell viability counter screen (AID 1259366); note: nearly all actives have a fitted effect of over 50% in size
In short: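 After a 4hr attachment at 37C, NIH/3T3 cells bearing an integrated Gli1-driven luciferase reporter were dosed with compounds. Treatment lasted 24hr, with the final hour including CellTiter-Fluor for a fluorescence viability measurement.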

[5] = qHTS assay to identify small molecule antagonists of the sonic hedgehog signaling (Shh) pathway - cell viability counter screen (AID 1259367); note: nearly all actives have a fitted effect of over 55% in size
In short: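 NIH/3T3-derived Gli1-Luc reporter cells, 2,000/well, plated 4 hr before compound addition, then stimulated with conditioned medium for 24 hr at 37C. Viability measured in the same wells by CellTiter-Fluor fluorescence, reagent added at 23 hr for 1 hr.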

[6] = qHTS assay to identify small molecule agonists of the sonic hedgehog signaling (Shh) pathway (AID 1259368; calls by dose curve;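 note: NIH/3T3-derived 3T3Gli1-Luc cells carrying a stable Gli1-driven firefly luciferase reporter; series mostly up to about 92 µM; nearly all actives have a fitted effect of over 15% in size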)
In short: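 NIH/3T3-derived 3T3Gli1-Luc cells with stably integrated Gli1-driven firefly luciferase, 2,000 cells/well, compounds added after 4 hr. Incubated 24 hr at 37C, 5% CO2; luminescence read after 30 min with luciferase reagent at room temperature.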

[7] = qHTS assay to identify small molecule antagonists of the sonic hedgehog signaling (Shh) pathway (AID 1259369; calls by dose curve; note: nearly all actives have a fitted effect of over 45% in size; note: potency is the fitted concentration of half-maximal effect)
In short: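 NIH/3T3-derived Gli1-Luc reporter cells plated 4 h, dosed with compound, then stimulated with conditioned medium for 24 h at 37 C. Firefly luciferase luminescence read after 30 min with detection reagent at room temperature.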

[8] = molecular target: Estrogen receptor beta (Homo sapiens) (UniProt Q92731); assay: qHTS assay to identify small molecule agonists of the estrogen receptor beta (ER-beta) signaling pathway (AID 1259377; active = well fitted activation curve with a large enough effect in the signal ratio in the repeat runs, not every such curve was filed as active; the % refers to the signal ratio)
In short: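 In HEK293T cells bearing a UAS-beta-lactamase reporter under ER-beta control, DMSO-delivered compounds were incubated for 16 hr at 37C. Activity was detected as fluorescence 2 hours after LiveBLAzer B/G FRET substrate addition.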

[9] = molecular target: Estrogen receptor beta (Homo sapiens) (UniProt Q92731); assay: qHTS assay to identify small molecule antagonists of the estrogen receptor beta (ER-beta) signaling pathway (AID 1259378; active = well fitted inhibition curve with a large enough effect in the signal ratio in the repeat runs, not every such curve was filed as active; the % refers to the signal ratio)
In short: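 ER-beta-UAS-bla HEK293T cells in 2% charcoal-stripped FBS medium treated with compound plus 1nM final 17-beta-estradiol for 16 hr at 37C. Beta-lactamase reporter read by FRET substrate fluorescence after 2 hours at room temperature.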

[10] = qHTS assay to identify small molecule agonists of the androgen receptor (AR) signaling pathway in the presence of an antagonist - cell viability counter screen (AID 1259379);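 note: MDA-kb2 human breast cancer cells carrying an MMTV luciferase reporter; series mostly up to about 92 µM; nearly all actives have a fitted effect of over 25% in size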
In short: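 MDA-kb2 cells (MMTV-luciferase, AR/GR), 3,000/well, 5 h attachment, then 3.0 µM nilutamide (final) and compounds at 15 concentrations. Viability by CellTiter-Fluor fluorescence after 16 h at 37 °C, 0% CO2, in the reporter wells.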

[11] = qHTS assay to identify small molecule agonists of the estrogen receptor beta (ER-beta) signaling pathway - cell viability counter screen (AID 1259380); note: nearly all actives have a fitted effect of over 30% in size; note: potency is the fitted concentration of half-maximal effect
In short: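 ER-beta-UAS-bla HEK293T cells in medium with 2% charcoal-stripped FBS, pre-incubated 6 hr, then treated 16 hr at 37C. Cytotoxicity read in the same wells by CellTiter-Glo luminescence after 30 min at room temperature.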

[12] = qHTS assay to identify small molecule antagonists of the estrogen receptor beta (ER-beta) signaling pathway - cell viability counter screen (AID 1259382); note: series mostly up to about 92 µM; nearly all actives have a fitted effect of over 55% in size
In short: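 ER-beta-UAS-bla HEK293T cells in 2% charcoal-stripped FBS medium, treated with compound plus 1 nM 17-beta-estradiol for 16 h at 37C. Viability read by CellTiter-Glo luminescence after 30 min at room temperature in the same wells.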

[13] = molecular target: Estrogen receptor (Homo sapiens) (UniProt P03372); assay: qHTS assay to identify small molecule agonists of the estrogen receptor alpha (ER-alpha) signaling pathway in the presence of an antagonist (AID 1259383; calls by dose curve; note: top concentration of the series differs between compounds; nearly all actives have a fitted effect of over 15% in size)
In short: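 VM7Luc4E2 cells express endogenous full-length ER-alpha with an ERE-luciferase reporter and were hormone-deprived for 5 days. Compounds at 15 concentrations were added with 10.0nM ICI-182,780 for 22hr at 37C. Luminescence was read with ONE-Glo.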

[14] = qHTS assay to identify small molecule agonists or antagonists of the thyroid stimulating hormone receptor (TSHR) signaling pathway - wild type cell line counter screen (AID 1259384; calls by dose curve)
In short: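 Wild-type Hek293 cells, 800/well, 18 h at 37C, then compound with Ro20-1724 for 30 min RT. cAMP by HTRF (cAMP-d2/anti-cAMP cryptate), 1 h RT, fluorescence read. 15 concentrations, triplicates.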

[15] = molecular target: Thyrotropin receptor (Homo sapiens) (UniProt P16473); assay: qHTS assay to identify small molecule antagonists of the thyroid stimulating hormone receptor (TSHR) signaling pathway (AID 1259385; calls by dose curve; note: nearly all actives have a fitted effect of over 20% in size)
In short: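 TSHR-HEK293 cells (800/well) plated 18 h, then compounds with Ro20-1724 and TSH at 1.5 ng/mL final, 30 min at room temperature. cAMP quantified by HTRF (cAMP-d2/anti-cAMP-cryptate, 1 h); 15 concentrations in triplicate.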

[16] = qHTS assay to identify small molecule agonists of the estrogen receptor alpha (ER-alpha) signaling pathway in the presence of an antagonist - cell viability counter screen (AID 1259386);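 note: series mostly up to about 92 µM; cells exposed to compounds for 22 h at 37 °C before the viability read; nearly all actives have a fitted effect of over 30% in size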
In short: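 Cell viability in VM7Luc4E2 cells (endogenous full-length ER-alpha) measured by CellTiter-Fluor fluorescence in the same wells as the luciferase screen. Cells pre-cultured 5 days in charcoal-stripped serum, then treated 22 h with compounds at 15 concentrations plus 10.0nM ICI-182,780.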

[17] = molecular target: Progesterone receptor (Homo sapiens) (UniProt P06401); assay: qHTS assay to identify small molecule agonists of the progesterone receptor (PR) signaling pathway (AID 1346784; calls by dose curve; note: nearly all actives have a fitted effect of over 30% in size)
In short: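 Using charcoal-stripped serum (2%) to limit endogenous steroids, PR-UAS-bla HEK 293T cells received compounds for 16 hr at 37C after 6 hr plating; beta-lactamase FRET fluorescence was recorded following 2 hr substrate loading at room temperature.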

[18] = molecular target: Progesterone receptor (Homo sapiens) (UniProt P06401); assay: qHTS assay to identify small molecule antagonists of the progesterone receptor (PR) signaling pathway (AID 1346795; active = well fitted inhibition curve with a large enough effect in the signal ratio in the repeat runs, not every such curve was filed as active; the % refers to the signal ratio; note: potency is the fitted concentration of half-maximal effect)
In short: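 Inhibition of R5020-induced (1 nM final) beta-lactamase reporter signal in PR-UAS-bla HEK293T cells was scored by FRET fluorescence after overnight (16 hr) compound treatment.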

[19] = qHTS assay to identify small molecule phospholipidosis (PLD) inducers (AID 1259344; active = well fitted curve in the direction sought with a large enough effect; an effect the other way counts as inactive or inconclusive)
In short: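 HepG2 cells, 900/well, treated with compound plus LipidTOX Red for 24 h at 37 C; amiodarone positive and DMSO negative controls. Fixed with paraformaldehyde/Hoechst, then high-content imaging scored LipidTOX pit count and integrated intensity per well and per cell.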

[20] = molecular target: Androgen receptor (Homo sapiens) (UniProt P10275); assay: qHTS assay to identify small molecule agonists of the androgen receptor (AR) signaling pathway in the presence of an antagonist (AID 1259381; calls by dose curve; note: nearly all actives have a fitted effect of over 15% in size)
In short: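 MDA-kb2 cells carrying MMTV-luciferase (AR/GR responsive), 3,000 cells/well, co-treated with 3.0 uM nilutamide final. Compounds at 15 concentrations, 16 hr at 37C without CO2. Luciferase luminescence read after 30 min with ONE-Glo.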

Measured: Potency

Androgen receptor (Homo sapiens), sequence (P10275 whole entry, looked up): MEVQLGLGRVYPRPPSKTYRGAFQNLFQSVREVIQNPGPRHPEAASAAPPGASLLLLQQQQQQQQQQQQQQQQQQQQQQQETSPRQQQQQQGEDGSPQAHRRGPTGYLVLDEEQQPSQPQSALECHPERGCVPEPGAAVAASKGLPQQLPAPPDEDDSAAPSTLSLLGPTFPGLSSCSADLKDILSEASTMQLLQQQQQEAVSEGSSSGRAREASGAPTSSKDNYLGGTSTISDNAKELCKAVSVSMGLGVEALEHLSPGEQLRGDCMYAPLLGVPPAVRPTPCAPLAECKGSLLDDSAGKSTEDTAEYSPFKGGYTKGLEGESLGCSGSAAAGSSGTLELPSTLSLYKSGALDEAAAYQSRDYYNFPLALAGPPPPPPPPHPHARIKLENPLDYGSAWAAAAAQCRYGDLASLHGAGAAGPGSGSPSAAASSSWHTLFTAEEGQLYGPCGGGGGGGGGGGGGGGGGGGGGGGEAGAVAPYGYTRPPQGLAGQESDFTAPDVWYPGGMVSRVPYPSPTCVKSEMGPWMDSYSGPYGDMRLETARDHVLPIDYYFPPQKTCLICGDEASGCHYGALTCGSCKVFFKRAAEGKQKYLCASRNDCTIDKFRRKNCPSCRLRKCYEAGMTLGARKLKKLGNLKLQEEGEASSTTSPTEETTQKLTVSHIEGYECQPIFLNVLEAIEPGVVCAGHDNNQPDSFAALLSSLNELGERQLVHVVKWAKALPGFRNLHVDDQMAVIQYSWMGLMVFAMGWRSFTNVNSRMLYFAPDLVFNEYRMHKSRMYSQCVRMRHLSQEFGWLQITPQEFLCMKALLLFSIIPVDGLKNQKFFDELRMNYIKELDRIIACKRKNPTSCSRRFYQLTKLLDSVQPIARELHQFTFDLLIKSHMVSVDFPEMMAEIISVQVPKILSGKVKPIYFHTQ
Estrogen receptor beta (Homo sapiens), sequence (Q92731 whole entry, looked up): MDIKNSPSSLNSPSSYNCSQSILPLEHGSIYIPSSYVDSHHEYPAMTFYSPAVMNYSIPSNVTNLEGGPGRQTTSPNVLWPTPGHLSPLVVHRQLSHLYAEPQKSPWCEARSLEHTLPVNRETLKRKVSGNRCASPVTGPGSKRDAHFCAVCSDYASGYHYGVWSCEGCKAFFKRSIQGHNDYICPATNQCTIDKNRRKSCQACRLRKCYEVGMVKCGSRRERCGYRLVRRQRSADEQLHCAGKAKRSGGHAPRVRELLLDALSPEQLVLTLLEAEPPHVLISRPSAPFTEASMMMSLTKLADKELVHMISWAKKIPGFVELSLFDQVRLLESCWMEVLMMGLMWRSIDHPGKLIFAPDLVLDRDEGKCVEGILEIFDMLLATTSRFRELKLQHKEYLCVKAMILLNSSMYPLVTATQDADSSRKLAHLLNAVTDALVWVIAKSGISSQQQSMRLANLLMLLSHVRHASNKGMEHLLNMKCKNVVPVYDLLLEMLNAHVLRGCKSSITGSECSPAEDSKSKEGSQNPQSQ
Thyrotropin receptor (Homo sapiens), sequence (P16473 whole entry, looked up): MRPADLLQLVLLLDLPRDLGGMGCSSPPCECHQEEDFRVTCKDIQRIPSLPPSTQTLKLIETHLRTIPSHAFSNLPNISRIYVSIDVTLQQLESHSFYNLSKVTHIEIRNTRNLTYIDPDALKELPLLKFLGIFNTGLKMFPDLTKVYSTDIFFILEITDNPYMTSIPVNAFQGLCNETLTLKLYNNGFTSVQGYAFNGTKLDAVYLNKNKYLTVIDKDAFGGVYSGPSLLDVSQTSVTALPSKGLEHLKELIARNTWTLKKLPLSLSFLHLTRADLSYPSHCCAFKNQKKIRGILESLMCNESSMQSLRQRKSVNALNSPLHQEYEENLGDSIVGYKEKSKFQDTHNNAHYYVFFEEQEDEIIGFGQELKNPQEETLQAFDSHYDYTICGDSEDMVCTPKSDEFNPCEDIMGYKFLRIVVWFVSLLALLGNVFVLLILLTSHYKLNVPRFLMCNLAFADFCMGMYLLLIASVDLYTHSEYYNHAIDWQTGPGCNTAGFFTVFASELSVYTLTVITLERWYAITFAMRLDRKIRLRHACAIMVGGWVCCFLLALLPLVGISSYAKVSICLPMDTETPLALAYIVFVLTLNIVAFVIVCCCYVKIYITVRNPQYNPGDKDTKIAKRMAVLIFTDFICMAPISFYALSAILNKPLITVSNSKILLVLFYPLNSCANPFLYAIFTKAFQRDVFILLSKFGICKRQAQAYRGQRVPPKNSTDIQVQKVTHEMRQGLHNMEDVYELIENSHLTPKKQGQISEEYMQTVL
Estrogen receptor (Homo sapiens), sequence (P03372 whole entry, looked up): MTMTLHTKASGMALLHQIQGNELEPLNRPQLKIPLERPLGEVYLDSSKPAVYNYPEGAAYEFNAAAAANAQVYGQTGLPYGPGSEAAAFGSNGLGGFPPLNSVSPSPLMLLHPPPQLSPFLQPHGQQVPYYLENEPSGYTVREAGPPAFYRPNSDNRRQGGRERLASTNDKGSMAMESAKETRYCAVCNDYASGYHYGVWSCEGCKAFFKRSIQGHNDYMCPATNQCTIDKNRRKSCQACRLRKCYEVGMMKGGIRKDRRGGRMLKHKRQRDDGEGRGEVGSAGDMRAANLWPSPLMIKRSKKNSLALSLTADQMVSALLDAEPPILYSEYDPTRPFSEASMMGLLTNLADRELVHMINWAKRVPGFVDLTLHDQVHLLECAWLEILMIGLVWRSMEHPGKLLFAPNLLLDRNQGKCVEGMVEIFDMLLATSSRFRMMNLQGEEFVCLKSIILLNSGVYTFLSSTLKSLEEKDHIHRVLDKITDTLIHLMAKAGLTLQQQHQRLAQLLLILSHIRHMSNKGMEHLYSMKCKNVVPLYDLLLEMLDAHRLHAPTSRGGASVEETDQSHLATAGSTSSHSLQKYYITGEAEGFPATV
Progesterone receptor (Homo sapiens), sequence (P06401 whole entry, looked up): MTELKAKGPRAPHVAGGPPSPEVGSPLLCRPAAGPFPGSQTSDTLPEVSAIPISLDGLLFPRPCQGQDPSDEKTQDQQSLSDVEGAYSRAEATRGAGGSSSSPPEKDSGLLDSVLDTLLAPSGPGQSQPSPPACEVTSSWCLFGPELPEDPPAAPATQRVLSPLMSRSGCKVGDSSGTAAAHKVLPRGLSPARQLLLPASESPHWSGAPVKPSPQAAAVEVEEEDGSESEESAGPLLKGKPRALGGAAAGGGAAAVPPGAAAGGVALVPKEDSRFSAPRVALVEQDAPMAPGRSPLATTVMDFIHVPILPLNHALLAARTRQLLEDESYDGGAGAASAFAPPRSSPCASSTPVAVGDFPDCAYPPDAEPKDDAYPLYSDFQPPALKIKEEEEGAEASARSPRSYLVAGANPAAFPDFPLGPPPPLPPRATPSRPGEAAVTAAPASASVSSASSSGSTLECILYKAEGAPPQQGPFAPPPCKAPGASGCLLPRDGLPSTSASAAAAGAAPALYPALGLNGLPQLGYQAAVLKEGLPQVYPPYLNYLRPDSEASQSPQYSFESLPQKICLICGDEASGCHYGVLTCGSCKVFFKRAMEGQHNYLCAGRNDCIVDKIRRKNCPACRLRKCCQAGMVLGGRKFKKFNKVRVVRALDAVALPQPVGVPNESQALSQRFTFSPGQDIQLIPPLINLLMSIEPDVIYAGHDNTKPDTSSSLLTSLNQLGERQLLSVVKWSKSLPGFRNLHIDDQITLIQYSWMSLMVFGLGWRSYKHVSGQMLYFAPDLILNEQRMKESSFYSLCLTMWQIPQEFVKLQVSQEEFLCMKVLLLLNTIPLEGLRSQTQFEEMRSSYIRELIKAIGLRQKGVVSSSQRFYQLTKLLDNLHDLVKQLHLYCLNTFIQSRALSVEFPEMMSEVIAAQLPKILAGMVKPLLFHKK

O=NN1CCCC1
20.2 µM (active) and inactive: [1] | [11]
not listed: [19] | [20]
inactive: all other assays above

CCCN(CCC)N=O
not listed: [6] | [19] | [20]
inactive: all other assays above

O=[N+]([O-])c1ccccc1
not listed: [2] | [3] | [4] | [11] | [20]
inactive: all other assays above

O=c1n(Cl)c(=O)n(Cl)c(=O)n1Cl
not listed: [2] | [11] | [20]
inactive: all other assays above

CC(Br)C(=O)O (stereo not drawn)
not listed: [4] | [19] | [20]
inactive: all other assays above

CCCCN(CC)C(=O)SCCC
not listed: [4] | [6] | [11] | [19]
inactive: all other assays above

Nc1ccc(Br)cc1
43.2 µM (active) and inactive: [7]
active: [18] 61 µM
not listed: [6] | [9] | [11] | [19] | [20]
inactive: all other assays above

Cc1ccc(N)cc1Cl
not listed: [19] | [20]
inactive: all other assays above

c1cc2c3c(cccc3c1)CC2
not listed: [6] | [11] | [19]
inactive: all other assays above

CC(C)C1(C)N=C(c2nc3ccccc3cc2C(=O)O)NC1=O (stereo not drawn)
not listed: [19] | [20]
inactive: all other assays above

Cc1[nH]c(=O)n(C(C)(C)C)c(=O)c1Cl
not listed: [8] | [9] | [19]
inactive: all other assays above

C1CC2OC2CC1C1CO1 (stereo not drawn)
not listed: [19] | [20]
inactive: all other assays above

c1ccc(-c2ccccc2)cc1
not listed: [4] | [18] | [19]
inactive: all other assays above

CC(C)OC(=O)Nc1ccccc1
active: [2] 27.4 µM and 24.3 µM
not listed: [4] | [8] | [9] | [19] | [20]
inactive: all other assays above

COC(=O)c1ccccc1C(=O)OC
not listed: [3] | [6] | [11] | [20]
inactive: all other assays above

BrCCBr
not listed: [11] | [19] | [20]
inactive: all other assays above

C=C(C)CCl
not listed: [8] | [9] | [14] | [15] | [19]
inactive: all other assays above
